Assay results reported in the supplement of paper PMC9897528.

The molecules below were run on Scedosporium aurantiacum CBS 136046 (assay: growth inhibition relative to DMSO control (OD600); higher = more antifungal activity, active = 80 or more; extreme values may be limits of the assay). Conditions: 5 µM; 72 h; 37 °C.
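Further: conidia screened in RPMI 1640 medium under 5% CO2, growth read by spectrophotometer, medium with 0.5% DMSO serving as the untreated reference.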

Growth inhibition, inactive:
O=C(O)c1sccc1S(=O)(=O)n1ccc2cc(Br)ccc21 14.6%
Nc1nc2c(ncn2COCCO)c(=O)[nH]1 11.1%
CCc1nc2ccccn2c1C(=O)NCc1ccccc1 13%
CCCCCCC1c2ccc(O)cc2Oc2cc(O)ccc21 4.47%
Nc1nc(NC2Cc3ccc(F)cc3C2)nc(N2CCCCC2)n1 (stereo not drawn) 45.3%
N=c1n(CCN2CCCCC2)c2ccccc2n1CC(O)COc1ccc(Cl)cc1Cl (stereo not drawn) 25.3%
CCCCSc1nc(N)c2[nH]c(=O)c(=O)n(Cc3ccccc3)c2n1 6.53%
CCOc1ccc(C(=O)NCCc2ccccc2)cc1 33.4%
NC(=O)c1cnccn1 1.73%
O=S(=O)(NCB(O)O)c1ccc(-c2nnn[nH]2)cc1C(F)(F)F 13.6%
COc1ccc(C)cc1NC(=O)c1ccc(S(=O)(=O)N2CCCCC2)cc1 32.4%
Cn1cncc1[C@@](N)(c1ccc(Cl)cc1)c1ccc2c(c1)c(-c1cccc(Cl)c1)cc(=O)n2C 11.3%
Nc1nc2c(ncn2/C=C2/CC2(CO)CO)c(=O)[nH]1 1.28%
C=C(C)n1c(=O)n(Cc2ccccc2C)c2ccccc21 21.5%
CCc1cc(Nc2cc(=O)n(CCN3CCN(C(=O)c4ccccc4)CC3)c(=O)[nH]2)ccc1C 0%
O=C(NC1CCCc2c1[nH]c1ccc(Cl)cc21)c1ccccn1 (stereo not drawn) 15.1%
C=CCN(C(=O)OCc1ccc([N+](=O)[O-])cc1)C1CCN(CC[C@](C)(CN(C)S(=O)(=O)c2ccccc2)c2ccccc2)CC1 34.9%
C[C@H]1[C@@H](c2cccc(C(F)(F)F)c2)OC(=O)N1C(=O)NCc1cncc2ccccc12 11.5%
C=C(C)[C@@H]1CC[C@]2(C(=O)O)CC[C@]3(C)[C@H](CC[C@@H]4[C@@]5(C)CC[C@H](O)C(C)(C)[C@@H]5CC[C@]43C)[C@@H]12 1.06%
Cc1cc(O)c2c(c1)C(=O)c1c(I)c(O)c(I)c(O)c1C2=O 2.05%
O=C(c1nc2c(C(F)(F)F)cc(C3CC3)cn2c1Cl)N1CCN([C@H]2CC[C@H](O)CC2)C(=O)C1 4.91%
c1ccc(Cn2c(-c3ccccn3)nc3ccccc32)cc1 14.3%
O=[N+]([O-])c1ccc2c(CCc3c[nH]c4ccccc34)c[nH]c2c1 48.7%
O=C(CCc1ccc2c(c1)OCO2)NCc1ccc(-c2ccccc2F)cc1 28.3%
CCOC(=O)/C=C/[C@H](C[C@@H]1CCNC1=O)NC(=O)[C@@H](CC(=O)[C@@H](NC(=O)c1cc(C)on1)C(C)C)Cc1ccc(F)cc1 1.27%
Nc1nc2c(Cc3cccnc3)c[nH]c2c(=O)[nH]1 2.57%
O=C(CC1Sc2ncnn2C1=O)Nc1ccc(Br)cc1 (stereo not drawn) 33.4%
O=C(Nc1[nH]c(=O)ncc1F)c1ccccc1 5.77%
O=C(NCCN1CCCCC1)c1cccc(C(F)(F)F)c1 10.1%
CC1(C)[C@H](C(=O)O)N2C(=O)C[C@H]2S1(=O)=O 0%
COc1cc(Cc2cnc(N)nc2N)cc(OC)c1OC 0.169%
O=C(O)c1cc(-c2ccc(Br)cc2)nc2ccc(Cl)cc12 15.5%
NS(=O)(=O)c1ccc(NC(=O)NC(c2ccccc2)c2ccccc2)cc1 25.6%
Clc1cc2nc(C3CCNCC3)n(Cc3ccc(CNCCc4c[nH]cn4)cc3)c2cc1Cl 16.1%
CN(O)C(=O)c1cc2c(CN3CCC[C@H]3C(N)=O)cn(Cc3ccc(F)cc3)c2cn1 1.58%
O=S(=O)(Nc1ccc(-n2cccc2)cc1)c1ccc(Cl)c(Cl)c1 41.8%
C[C@H](NC(CC(=O)c1ccccc1C(F)(F)F)C(=O)O)c1ccccc1 (stereo partly drawn) 2.25%
CN(C)CCCOc1ccc(-c2ccc3ncc4c(c3c2)n(C2CCOCC2)c(=O)n4C)cn1 3.43%
